Results on 93 molecules are retold here after PubChem BioAssay AID463190 (Sanford-Burnham Center for Chemical Genomics, 2010).

In all, about 330,000 compounds went through this assay and about 7,300 (2.2%) were called active. For the sample, actives were picked, then their nearest neighbours and some compounds at random. Values without a mark were called inactive.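 Rule for the calls: active = inhibition of at least 40%; inactive = the rest.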

This assay in a line: growth inhibition of tim10-1 ts yeast – luminescence, uHTS, primary screen (AID 463190).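 Note: mutant grown at 25 °C; 0% = DMSO wells with yeast and 100% = wells holding no yeast.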 Conditions: S. cerevisiae tim10-1 ts strain growth, BacTiter-Glo, 24 h; at 20 µM; stronger effect = higher value.
Usually inhibition stands for the drop in the measured response relative to a control, in per cent. On to `O=C(CN1CCN(c2ccccc2)CC1)Nc1ccc(F)cc1`, for which the inhibition is -0.126%. The figure for `COc1cc(Cl)ccc1OCc1cc(C(=O)N(C)CCc2c(C)n[nH]c2C)no1` is 7.82%; for `Cc1ccc(Nc2c(F)c(F)c(F)c(F)c2C(=O)O)c(C)c1` it is -6.12%.

Take `Cc1ccsc1C(=O)OCC(=O)c1cc(C)n(CC2CCCO2)c1C` (stereo not drawn): the inhibition was 33%. With `O=c1[nH]n(-c2ccc([N+](=O)[O-])cc2)c(=O)c2ccccc12`, the inhibition was -4.91%.

As for `Cc1ccccc1Nc1nnc(SCC(=O)c2cc3ccccc3o2)s1`, the inhibition was 43.5% (active). The result for `COc1cc(C=NNC(=O)c2cccnc2)ccc1OC(=O)c1ccccc1F` reads 4.11%; that for `O=C(NCCc1ccccc1)C1CCC(Cn2c(=O)c3ccccc3n(Cc3cccnc3)c2=O)CC1` (stereo not drawn), 15.4%; that for `Cc1ccc(C)c(N2CCN(S(=O)(=O)c3c(C)[nH]c(C)c3C(=O)N3CCCC3)CC2)c1`, -8.05%. As for `COc1ccc(-c2ccc3nnc(SCC(=O)Nc4ccc(NC(C)=O)cc4)n3n2)cc1`, the inhibition is -13%.

As to `CS(=O)(=O)c1ccc(C(=O)OCC(=O)NNC(=O)COc2ccc(Cl)cc2)cc1`, the inhibition was -15.1%. In the case of `COc1ccc(CN2C(=O)C(C)S/C2=N/N=C/c2ccco2)cc1` (stereo not drawn), the inhibition was 19.3%. The result for `N#C/C(=C\c1cccnc1)C(=O)Nc1ccc(SC(F)F)cc1` reads 52.5% (active). The figure for `COCCNC(=O)CSc1nc2c(n1-c1ccccc1)CCCC2` is 12%; for `CCNC(=S)Nc1ccc(OC(F)(F)F)cc1` it is 14.5%; for `C#C[C@]1(O)CC[C@H]2[C@@H]3CCC4=CC(=O)CC[C@@H]4[C@H]3CC[C@@]21CC` it is 12.4%.

With `O=C(CCc1ccccc1)Nc1ncc([N+](=O)[O-])s1`, the inhibition is 45.9% (active).

`O=C(c1cc(=O)c2ccccc2o1)N1CCN(c2ccccc2)CC1`: the inhibition was 5.8%. As for `Cc1cc2c(=O)n(C)c(SCC(=O)c3cc4ccccc4o3)nc2s1`, the inhibition was 29.9%. In the case of `CS(=O)(=O)N(CC(=O)Nc1ccc(Cl)c(Cl)c1)C1CCCCC1`, the inhibition is 35.1%. The result for `C/C=C/C=C/C(=O)OCC(=O)Nc1ccc(Cl)cc1` reads 15.8%. The result for `C=CCNc1nc(C)nc(OC)n1` reads 7.31%. The result for `CCOC(=O)Cc1csc(NC(=O)CSc2ccc(Br)cc2)n1` reads 46.9% (active); that for `CCn1c(=O)c([N+](=O)[O-])c(NCc2ccc3c(c2)OCO3)c2ccccc21`, 2.3%; that for `COc1cc(SC)ccc1C(=O)N(Cc1ccccc1)c1ccccc1`, 26.9%. On to `Fc1ccccc1/C=N/n1c(-c2cccnc2)n[nH]c1=S`, for which the inhibition was -14.4%. The figure for `CCC1CCCCN1S(=O)(=O)Cc1ccccc1Cl` (stereo not drawn) is 25.3%. The figure for `COC(=O)c1ccccc1NC(=O)Cc1ccccc1OC` is 10.2%; for `O=C1CSC2=NCN(c3ccccc3)CN12` it is -4.56%; for `O=C1Nc2ccc(Br)cc2/C1=N/N=C/C1=C(N2CCOCC2)C(=C\c2ccccc2)/CC1` it is 45.5% (active). The figure for `OCC[C@H]1C[C@H](O)[C@@H](O)[C@]2(Cc3ccccc3CO2)O1` is 19%; for `CCn1c(C)cc(=O)cc1-c1ccc(Cl)cc1` it is 8.56%; for `CCOc1ccc(NC(=O)c2ccccc2NS(C)(=O)=O)cc1` it is -4.15%. With `Cc1ccc(NCc2n[nH]c(=S)n2-c2ccccc2)cc1Cl`, the inhibition was 23%. The result for `Cc1c2cnn(CC(=O)NCCCN3CC(C)CC(C)C3)c(=O)c2c(C)n1Cc1ccc(Cl)cc1` (stereo not drawn) reads -4.29%; that for `COc1ccc(NC(=O)CCNC(=O)Cn2cnc3sc4c(c3c2=O)CCCC4)cc1OC`, -10.3%. As for `Cc1ccc(CC(=O)Nc2ccc(OC(F)F)c(Cl)c2)cc1C`, the inhibition is 15.6%. The result for `COc1cccc(C(=O)Nc2cc3c(cc2Br)OCCCO3)c1` reads 40.7% (active); that for `Cc1ccc(S(=O)(=O)/N=C(/Nc2ccccn2)c2ccc(Cl)cc2)cc1`, 19.5%. The result for `CCN(CC)S(=O)(=O)c1cc(C(=O)Nc2cc(S(=O)(=O)N3CCOCC3)ccc2N2CCCC2)ccc1F` reads 3.43%; that for `CCN(C(=O)COC(=O)c1ccccc1O)c1cccc2ccccc12`, 24.2%; that for `Cc1ccc(Cl)cc1NC(=O)C1CCCN(c2cnccn2)C1` (stereo not drawn), 12.5%. The result for `CCS(=O)(=O)c1cc([N+](=O)[O-])c(Sc2ccccc2N)s1` reads 7.45%; that for `Cc1cc(Br)ccc1SCC(=O)OCC(=O)NCc1ccc2c(c1)OCO2`, 28%; that for `S=c1[nH]nc(-c2cccnc2)n1/N=C/C(Cl)=C\c1ccccc1`, 41.6% (active).

Regarding `Cc1cccc(/C(N)=N/OC(=O)c2ccccc2Cl)c1`, the inhibition is 59.7% (active). The result for `Cc1ccc(CC(=O)Nc2cccc(C#N)c2)cc1` reads 22.1%. The figure for `COC(C[C@H](O)CC(=O)[C@@H](C)OCc1ccccc1)OC` is 7.97%. The result for `O=C(CN1CCN(C(=S)NC2CCCC2)CC1)Nc1ccc(Oc2ccccc2)cc1` reads 12.6%; that for `COc1ccc2c(c1)C(NS(=O)(=O)OCC(Cl)(Cl)Cl)CCC2` (stereo not drawn), 45.1% (active); that for `CCc1cccc(CC)c1NC(=S)Nc1ccc2cn[nH]c2c1`, 18.2%.

`Cc1ccc(-c2cc(C(=O)N3CCc4ccccc4C3)no2)cc1`: the inhibition is 18.4%. The result for `O=C(CC1N=C2c3ccccc3N=C(SCc3ccccc3Cl)N2C1=O)NCc1ccco1` (stereo not drawn) reads 24.8%. The figure for `CN(C(=O)COc1nnc(-c2cccs2)c(-c2cccs2)n1)c1ccccc1` is 46.6% (active); for `CC(Sc1nn(-c2ccc(Cl)cc2)c(=S)s1)C(=O)NCC1CCCO1` (stereo not drawn) it is 25.6%; for `CCCOc1ccc(Cc2c(Cl)nc(SC)nc2NC)cc1` it is 35.5%. The result for `Cn1c(=O)[nH]c(=O)c2c1nc(N1CCN(C(c3ccccc3)c3ccccc3)CC1)n2CCO` reads 10.4%.

In the case of `CCSC1=C(C#N)C(=O)n2c1cc1c2CCCC1`, the inhibition is 58.8% (active). The result for `COCCCN(C(=S)Nc1c(C)cc(C)cc1C)C(C)c1ccncc1` (stereo not drawn) reads 21.3%; that for `COc1ccc(C2=NN(C(C)=O)C(c3ccccc3)C2)cc1` (stereo not drawn), 19.4%; that for `Cc1ccc([N+](=O)[O-])c(OCCCNCC(C)O)c1` (stereo not drawn), 2.12%.

Take `O=C(CNC(=O)c1ccccc1)NCC(=O)OCc1ccc(Cl)cc1`: the inhibition is -23.2%.

For `CC(=O)C1=C(O)C(=O)N(c2cccnc2)C1c1ccc([N+](=O)[O-])cc1` (stereo not drawn), the inhibition was 0.316%. For `CCOc1cccc(-c2nnc(SCC(=O)NC3CC3)n2C)c1`, the inhibition is 6.04%. The figure for `CC(OC(=O)c1ccc(S(=O)(=O)N2CCOCC2)cc1)c1ccccc1` (stereo not drawn) is 23.8%; for `COc1cc([N+](=O)[O-])ccc1NC(=O)COC(=O)CCOc1ccc(C)cc1` it is 50.3% (active); for `CC1CCCN(C(=O)c2ccc3c(c2)C(=O)N(CCC2=CCCCC2)C3=O)C1` (stereo not drawn) it is 24.8%. In the case of `COc1ccc(CCNC(=O)C(=O)Nc2ccc3nc4n(c(=O)c3c2)CCCCC4)cc1OC`, the inhibition is 9.06%. The figure for `CCS(=O)(=O)N1CCC(N2CCN(c3ccccc3)CC2)CC1` is 4.85%. Take `C/C=C(/C)C(=O)O[C@@H]1c2cc3c(c4c2[C@@]2(CO4)C(=O)C(OC)=C(OC)C=C2C[C@@H](C)[C@H]1C)OCO3`: the inhibition is 13.3%. The result for `CCOC(=O)C1(S(=O)(=O)c2ccccc2)CCN(Cc2ccccc2)CC1` reads 41.1% (active). The result for `C/C=C(\C)C(=O)NCCN1C2=NC[C@H](Cc3ccc(O)cc3)N2C[C@@H]1Cc1ccc(OC)cc1` reads -7.43%. The figure for `Cc1cc(CNCc2c(C(=O)N(C)Cc3ccccc3)nc3ccccn23)nn1C` is 10.5%.

`O=C(c1cn2ccccc2n1)N1CCc2c([nH]c3ccccc23)C1c1ccccn1` (stereo not drawn): the inhibition is 22.4%. The figure for `C#CCN1C(=O)C(O)(CC(=O)c2cc(OC)ccc2OC)c2ccccc21` (stereo not drawn) is 41.9% (active); for `COc1cc(C(c2c(NC(=O)c3ccco3)sc(C)c2C)N2CCOCC2)cc(OC)c1OC` (stereo not drawn) it is 20.7%; for `Cc1ccc(C(=O)NC2CCN(C(=O)Nc3ccccc3Cl)CC2)cc1` it is -3.39%. Consider `COc1ccc(CNC(=O)/C(C#N)=C/c2cccc(OC)c2OC)cc1`, for which the inhibition was 63.8% (active). As for `COc1ccccc1C(=O)NCCn1cc(SCC(=O)NCc2ccco2)c2ccccc21`, the inhibition was 29.1%.

With `O=C(COc1ccc(Cl)cc1)NC(=S)Nc1ccccc1N1CCOCC1`, the inhibition is 4.3%. The figure for `O=C1c2ccccc2C(=O)c2c1cccc2N1CCN(C/C=C/c2ccccc2)CC1` is 23.3%. The figure for `O=C(NCc1ccccc1Cl)C1CCCO1` (stereo not drawn) is 0.911%. The figure for `CN(NS(=O)(=O)c1cccs1)c1ncc(C(F)(F)F)cc1Cl` is 15.9%.

Take `O=[N+]([O-])/C=C/c1ccc2c(ccn2Cc2ccccc2)c1`: the inhibition was -97.4%. The figure for `O=C(CSc1cccc2cccnc12)N/N=C/c1cccnc1` is 51.7% (active). Regarding `O=C1/C(=C\c2ccccc2Cl)SC(=S)N1CCC(=O)N1CCCc2ccccc21`, the inhibition was 41.3% (active).

Turning to `O=C1c2ccccc2C(=O)c2c1cccc2N1CCN(CCO)CC1`, the inhibition was 15.9%. The result for `CCOc1ccc(CCNC(=O)C2=C(C)C(=O)OC23CCC(C)CC3)cc1OCC` (stereo not drawn) reads 19.9%. The figure for `Cc1ccc(-c2csc(-c3c[nH]c4ccccc34)n2)cc1` is 60.4% (active). The result for `Cc1n[nH]c(=O)c2c(NC(=O)COC(=O)c3ncc(Cl)c(Cl)c3Cl)oc(C)c12` reads 10.5%.

With `CN1C(=O)[C@H]2[C@@H](/C=C/c3ccccc3)N3C(=O)CN(Cc4ccc(-c5ccccc5)cc4)C(=O)[C@@]3(C)[C@H]2C1=O`, the inhibition is 1.58%. The result for `CC(C)C(O)C1CCN(Cc2nc(Cc3ccccc3Cl)no2)CC1` (stereo not drawn) reads 15.8%; that for `COc1ccc2c(CC(=O)N3CCc4cc(OC)c(OC)cc4C3)coc2c1`, 8.12%.
